This is part of a sample that, as a whole, favours compounds with a hit. Of some 83,000 tested, about 20% had one in any assay.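 Assay: single dose, 48 h. Readout: percent growth (0 = no net growth; negative = cell death). Active: <10.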 A number with no mark means an inactive call. Calls of active or inactive are those of the source.

One assay deals with ACHN renal. The assay can be described thus: NCI-60 one-dose screen, 48 h (100 = growth as untreated, 0 = no growth, -100 = all killed). As to conditions: 10 µM unless noted.
Consider `O=c1cc(Cc2ccc([N+](=O)[O-])cc2)[nH]c(=O)[nH]1`, for which the growth is 98.1%.

Consider `Cc1csc(NC(c2ccccc2)c2c(C)nc3ccccn23)n1` (stereo not given), for which the growth is 102%.

On to `Cc1ccc(/C=C2\CN(C(=O)CCN3CCC(=NO)CC3)C/C(=C\c3ccc(C)cc3)C2=O)cc1`, for which the growth was -38.8% (active).

As to `O=C1Nc2ccc3c(c2/C1=C\c1cc2c(cc1Br)OCO2)OCO3`, the growth is 11.4%.

As to `c1ccc(-c2nc(N3CCNCC3)c3nc(-c4ccccc4)oc3n2)cc1`, the growth is -99.2% (active).

With `CCN(CC)c1ccc(CNc2ccnc3ccccc23)cc1`, the growth was 75.8%.

Turning to `CN(CCCCN(C[C@H]1Cc2ncccc2CN1)[C@H]1CCCc2cccnc21)C1CCC(F)(F)CC1`, the growth is 102%.

`O=[N+]([O-])c1ccc(OCCCOc2ccccc2)cc1`: the growth was 106%.

For `N#C/C(=C1C=C/C(=N/O)C(Cl)=C/1)c1ccc(Cl)cc1`, the growth is 67.3%.

In the case of `CCCCC(CC)OC(=O)C(Br)CC` (stereo not given), the growth is 109%.

Regarding `C=C[C@@H]1C[C@@H]2Cc3c(C)cc(C)cc3N1O2`, the growth is 101%.

As for `C=C[C@@H]1C[C@@H]2Cc3ccccc3N1O2`, the growth is 110%.

Consider `CC(=O)OC[C@]12CC[C@H]3[C@@H](C[C@H]4O[C@]45CC=CC(=O)[C@]35C)[C@]1(O)CC[C@@]2(O)[C@@](C)(O)C1CC(C)=C(C)C(=O)O1` (stereo not given in full), for which the growth is -64.1% (active).

As to `CO[C@H]1NC(=O)N(S(=O)(=O)c2ccc(Cl)cc2)[C@@H]1OC`, the growth is 105%.

As to `COC(=O)c1cc2cc(-c3ccc(OC)cc3)cnc2[nH]1`, the growth was 44%.

Regarding `O=C(Nc1cccc(-n2cc(-c3ccncc3)c(-c3ccc(Cl)c(O)c3)n2)c1)Nc1cc(C(F)(F)F)cc(C(F)(F)F)c1`, the growth was 8.48% (active).

For `C[n+]1c(/C=C/c2c(O)ccc3ccccc23)ccc2ccccc21`, the growth is 31.6%.

In the case of `COc1ccc(-c2cn(-c3cccc(C(=O)/C=C/c4cc(OC)c(OC)c(OC)c4)c3)c(=O)[nH]2)cc1OC`, the growth was 81.8%.

`C=C[C@@H]1C[C@H](O)Cc2c(C)cc(C)cc2N1`: the growth is 103%.

With `O=C(O)Cc1cccc(=O)c(O)c1C(=O)O`, the growth was 101%.

`COc1cc(/C=C/C(=O)c2ccc(Nc3ncnc4cc(OC)c(OC)cc34)cc2)cc(OC)c1`: the growth is 102%.

As to `COc1cc(/C=C/C(=O)c2cccc(-n3cc(-c4cc(OC)c(OC)c(OC)c4)[nH]c3=O)c2)cc(OC)c1OC`, the growth was -57.6% (active).

`COC1=C(OC)C(=O)C(CCCCCCCCCC[P+](c2ccccc2)(c2ccccc2)c2ccccc2)=C(C)C1=O`: the growth was -25.9% (active).

As for `C=C[C@@H]1C[C@H](O)Cc2ccccc2N1`, the growth was 107%.

Turning to `CCN1C(=O)N(CC)C2C1NN=c1s/c(=C\c3cccnc3)c(=O)n12` (stereo not given), the growth was 42.9%.

`O=S(=O)(CC(O)(c1ccccc1)c1ccccc1)CC(O)(c1ccccc1)c1ccccc1`: the growth was 78.1%.

Regarding `CCN(CC)CCCC(C)Nc1c2ccc(Cl)cc2nc2cc(OC)c(OC)cc12` (stereo not given), the growth is -76.2% (active).

As for `CCCCCCCCCCCC(=O)NCCC[N+](C)(C)CC(=O)[O-]`, the growth was 109%.

Regarding `CCOC(=O)/C(C#N)=C1/C(=O)Nc2ccccc21`, the growth is 102%.

With `Cn1c(=O)c2[nH]c(C3CC=CCC3)nc2n(C)c1=O` (stereo not given), the growth is 101%.

Consider `O=[N+]([O-])c1cc(S(=O)(=O)Oc2ccccc2)ccc1Cl`, for which the growth is 37.6%.

For the molecule `C=C(C)[C@@H]1C[C@H](O)Cc2cc(F)ccc2N1`, the growth is 94.4%.

Consider `COc1ccc2c(c1)[nH]c(=O)c1c3cccc(F)c3cn21`, for which the growth is 37.7%.

With `CN(C)c1nc2c(N)ncnc2n1C1OC(CO)C(O)C1O` (stereo not given), the growth is 99.4%.

Consider `O=C1NN(C(=O)c2ccc(Cl)cc2)C(c2ccccc2)=N/C1=C\c1ccc(F)cc1`, for which the growth was 83.2%.

In the case of `O=C1/C(=C/c2ccc(Cl)cc2)CN(Cc2cn(CCNc3ccnc4cc(Cl)ccc34)nn2)C/C1=C\c1ccc(Cl)cc1`, the growth is -100% (active).

`NC(=S)N/N=C1\CCCC(C(F)(F)F)C1` (stereo not given): the growth was 91.8%.

The next assay concerns CAKI-1 renal. The description is as above. As to conditions: 10 µM unless noted.
`O=c1cc(Cc2ccc([N+](=O)[O-])cc2)[nH]c(=O)[nH]1`: the growth is 110%.

In the case of `Cc1csc(NC(c2ccccc2)c2c(C)nc3ccccn23)n1` (stereo not given), the growth is 94.5%.

With `Cc1ccc(/C=C2\CN(C(=O)CCN3CCC(=NO)CC3)C/C(=C\c3ccc(C)cc3)C2=O)cc1`, the growth is 5.48% (active).

For `O=C1Nc2ccc3c(c2/C1=C\c1cc2c(cc1Br)OCO2)OCO3`, the growth is -25.7% (active).

For `c1ccc(-c2nc(N3CCNCC3)c3nc(-c4ccccc4)oc3n2)cc1`, the growth is -85.3% (active).

Consider `CCN(CC)c1ccc(CNc2ccnc3ccccc23)cc1`, for which the growth was 61.9%.

With `CN(CCCCN(C[C@H]1Cc2ncccc2CN1)[C@H]1CCCc2cccnc21)C1CCC(F)(F)CC1`, the growth is 73.9%.

`ClC(Cl)c1nc(-c2ccccc2)nc2cc(-c3ccccc3)nn12`: the growth was 50.6%.

Consider `O=[N+]([O-])c1ccc(OCCCOc2ccccc2)cc1`, for which the growth is 93.9%.

Consider `N#C/C(=C1C=C/C(=N/O)C(Cl)=C/1)c1ccc(Cl)cc1`, for which the growth is 34%.

Take `CCCCC(CC)OC(=O)C(Br)CC` (stereo not given): the growth was 99%.

Regarding `C=C[C@@H]1C[C@@H]2Cc3c(C)cc(C)cc3N1O2`, the growth was 92.3%.

`C=C[C@@H]1C[C@@H]2Cc3ccccc3N1O2`: the growth is 97.8%.

As for `CC(=O)OC[C@]12CC[C@H]3[C@@H](C[C@H]4O[C@]45CC=CC(=O)[C@]35C)[C@]1(O)CC[C@@]2(O)[C@@](C)(O)C1CC(C)=C(C)C(=O)O1` (stereo not given in full), the growth is -63.7% (active).

As for `CO[C@H]1NC(=O)N(S(=O)(=O)c2ccc(Cl)cc2)[C@@H]1OC`, the growth was 92.5%.

On to `COC(=O)c1cc2cc(-c3ccc(OC)cc3)cnc2[nH]1`, for which the growth was -2.35% (active).

`O=C(Nc1cccc(-n2cc(-c3ccncc3)c(-c3ccc(Cl)c(O)c3)n2)c1)Nc1cc(C(F)(F)F)cc(C(F)(F)F)c1`: the growth is 8.94% (active).

Turning to `C[n+]1c(/C=C/c2c(O)ccc3ccccc23)ccc2ccccc21`, the growth was 35.1%.

In the case of `COc1ccc(-c2cn(-c3cccc(C(=O)/C=C/c4cc(OC)c(OC)c(OC)c4)c3)c(=O)[nH]2)cc1OC`, the growth was 96%.

As to `C=C[C@@H]1C[C@H](O)Cc2c(C)cc(C)cc2N1`, the growth was 97.2%.

Turning to `O=C(O)Cc1cccc(=O)c(O)c1C(=O)O`, the growth is 96.1%.

For the molecule `COc1cc(/C=C/C(=O)c2ccc(Nc3ncnc4cc(OC)c(OC)cc34)cc2)cc(OC)c1`, the growth was 97.6%.

Regarding `COc1cc(/C=C/C(=O)c2cccc(-n3cc(-c4cc(OC)c(OC)c(OC)c4)[nH]c3=O)c2)cc(OC)c1OC`, the growth is -24.2% (active).

Take `COC1=C(OC)C(=O)C(CCCCCCCCCC[P+](c2ccccc2)(c2ccccc2)c2ccccc2)=C(C)C1=O`: the growth was -40.6% (active).

`C=C[C@@H]1C[C@H](O)Cc2ccccc2N1`: the growth is 100%.

For the molecule `CCN1C(=O)N(CC)C2C1NN=c1s/c(=C\c3cccnc3)c(=O)n12` (stereo not given), the growth was 47.5%.

Consider `O=S(=O)(CC(O)(c1ccccc1)c1ccccc1)CC(O)(c1ccccc1)c1ccccc1`, for which the growth was 66.9%.

As to `CCN(CC)CCCC(C)Nc1c2ccc(Cl)cc2nc2cc(OC)c(OC)cc12` (stereo not given), the growth was 9.87% (active).

Turning to `CCCCCCCCCCCC(=O)NCCC[N+](C)(C)CC(=O)[O-]`, the growth is 95.8%.

Consider `CCOC(=O)/C(C#N)=C1/C(=O)Nc2ccccc21`, for which the growth was 99.4%.

On to `Cn1c(=O)c2[nH]c(C3CC=CCC3)nc2n(C)c1=O` (stereo not given), for which the growth is 118%.

Take `O=[N+]([O-])c1cc(S(=O)(=O)Oc2ccccc2)ccc1Cl`: the growth was -89.4% (active).

On to `C=C(C)[C@@H]1C[C@H](O)Cc2cc(F)ccc2N1`, for which the growth is 91.4%.

On to `CN(C)c1nc2c(N)ncnc2n1C1OC(CO)C(O)C1O` (stereo not given), for which the growth is 99.3%.

Consider `O=C1NN(C(=O)c2ccc(Cl)cc2)C(c2ccccc2)=N/C1=C\c1ccc(F)cc1`, for which the growth was 85.1%.

As for `N[C@H]1CN(C(=O)c2cc3cc(Br)c(F)c(F)c3[nH]2)C[C@@H]1O`, the growth is 79.4%.

For the molecule `O=C1/C(=C/c2ccc(Cl)cc2)CN(Cc2cn(CCNc3ccnc4cc(Cl)ccc34)nn2)C/C1=C\c1ccc(Cl)cc1`, the growth is 6.59% (active).

As to `NC(=S)N/N=C1\CCCC(C(F)(F)F)C1` (stereo not given), the growth was 87.5%.

The record behind these values is PubChem BioAssay (NCI).
